# Results: PubChem BioAssay (Tox21)
# Activity calls are given as the source filed them. The call rests on the fitted dose curve; in most records, active means well fitted curve in the direction sought with a large enough effect in the repeat runs; inconclusive means weak or mixed curves; inactive means flat fitted curve, though single readings scatter.
# Assay: qHTS assay to test for compound auto fluorescence at 590 nm (red) in HepG2 cell free culture (AID 720684)
# Conditions: cell-free medium autofluorescence, red 540/590 nm; series mostly up to 46 µM; fluorescence, % of Rose Bengal: at the top concentration
# Excerpt: U.S. Tox21 Program National Center for Advancing Translational Sciences [NCATS] NIH Chemical Genomics Center [NCGC] U.S. Environmental Protection Agency [EPA] National Institutes of Environmental Health Sciences [NIEHS] National Toxicology Program [NTP] U.S. Food and Drug Administration [FDA] Tox21 Assay Overview: Compound auto fluorescence often interferes with screening of the compound library against various biological targets and signaling pathways. Some of these compounds may have fluorophoric properties. Such properties may interfere with the assay outputs resulting in false positives and/or negatives. To decrease such complications and ensure the compound activities are relevant in terms of biological response, the Tox21 10K compound library was screened for auto fluorescence. From the fluorophores used as reporter signals in our screening assays, the auto fluorescence equivalencies of compounds against three fluorophores have been evaluated: Triamterene, Fluorescein and Rose Bengal sodium for blue, green and red fluorescence, respectively. The fluorescence intensities were measured using Excitation/Emission wavelengths at 405/460nm, 485/535nm and 540/590nm for blue, green and red labels, respectively. This assay includes the red fluorescence data.
# Tox21 Assay Protocol Summary: 5 uL of culture medium (MEM containing 10% FBS) per well was dispensed into black wall/clear bottom 1536-well plates using a Multidrop Combi Dispenser (ThermoFisher Scientific, Waltham, MA). After 23 nL compound or DMSO vehicle was transferred into assay plate by a pintool work station (Kalypsys, San Diego, CA), fluorescence intensities in the assay plates were measured by an Envision (PerkinElmer, Shelton, CT) plate reader using three labels for measuring blue, green and red fluorescence at […] 460, 535 and 590nm respectively.
# On the % scale 0 is the no-effect control and ±100 the full control effect.
SMILES,"fluorescence, % of Rose Bengal",outcome
c1ccc([C@H]2CN3CCSC3=N2)cc1,0.645% (inactive),–
CC/C=C\CC/C=C/C(OCC)OCC,0.0621% [at 91.3 µM] (inactive),–
Cc1[nH]c(=O)c(C#N)cc1-c1ccc2nccn2c1,-0.0219% (inactive),–
CS(=O)(=O)O,0.215% [at 91.3 µM] (inactive),–
CC(C)NC(=O)NC(C)C,0.0161% [at 91.3 µM] (inactive),–
ClC(Cl)(Br)Br,0.0212% [at 91.3 µM] (inactive),–
N=C(N)c1ccc2cc(OC(=O)c3ccc(N=C(N)N)cc3)ccc2c1,0.563% (inactive),–
C=C(C)C(=O)OCCCCCCCC(C)C,-0.414% [at 91.3 µM] (inactive),–
C[C@H](NC(CCc1ccccc1)C(=O)O)C(=O)N1CCC[C@H]1C(=O)O (stereo not given in full),0.0268% (inactive),–
C[N+](C)(C)CCCCCC[N+](C)(C)C,-0.339% (inactive),–
Nc1ccccc1S(=O)(=O)O,-0.332% [at 91.3 µM] (inactive),–
O=C1CCCN1C1CCCCC1,-0.0089% [at 91.3 µM] (inactive),–
CCOC(=O)C(=O)OCC,-0.31% [at 91.3 µM] (inactive),–
Cc1nc2c([nH]1)c(=O)n(C)c(=O)n2Cc1ccco1,-0.0428% (inactive),–
C1OCOCO1,0.259% [at 95.7 µM] (inactive),–
CCCCCCCCS(=O)(=O)Cl,0.0426% [at 91.3 µM] (inactive),–
C=CCOCC(CC)(CO)COCC=C,-0.0487% [at 91.3 µM] (inactive),–
Cn1cc(S(C)=O)c(=O)c2ccc(F)cc21 (stereo not given),-0.0021% (inactive),–
CCOC(=O)CC(C)=O,0.0474% [at 91.3 µM] (inactive),–
Nc1c2c(nc3ccccc13)CCCC2O (stereo not given),0.0785% (inactive),–

SMILES,"fluorescence, % of Rose Bengal",outcome
O=C(O)CN(CCOCCOCCN(CC(=O)O)CC(=O)O)CC(=O)O,-0.178% (inactive),–
CC(C)OC(=O)c1ccccc1,-0.0568% [at 95.7 µM] (inactive),–
C[N+](C)(C)CC(O)CC(=O)[O-] (stereo not given),0.042% (inactive),–
Cc1cc(O)cc2c1O[C@](C)(CCC[C@H](C)CCC[C@H](C)CCCC(C)C)CC2,–,inactive
Cc1ccc(=O)n(-c2ccccc2)c1,-0.14% (inactive),–
Brc1c(NC2=NCCN2)ccc2nccnc12,-0.272% (inactive),–
CCN(CC)CCNC(=O)c1cc(S(C)(=O)=O)ccc1OC,-0.301% [at 18.6 µM] (inactive),–
C=CCCCCCCCCC=O,-0.101% [at 91.3 µM] (inactive),–
CC(C)CNCC(C)C,-0.181% [at 91.3 µM] (inactive),–
CCc1nccnc1CC,0.167% [at 18.6 µM] (inactive),–
C/C=C(\C)C#N,-0.391% [at 91.3 µM] (inactive),–
COCCCOCCCOC,-0.0132% [at 91.3 µM] (inactive),–
Cc1ccc(C#N)cc1,0.119% [at 91.3 µM] (inactive),–
O=C1NC(=O)[C@@]2(CCOc3ccc(F)cc32)N1,-0.378% (inactive),–
CCCc1cc(C(N)=S)ccn1,0.57% (inactive),–
CC(=O)CC(C)(C)C1CCCCC1,-0.0074% [at 91.3 µM] (inactive),–
CCOC(=O)Nc1ccc(NCc2ccc(F)cc2)nc1N,–,inactive
CCOC(=O)[C@H](CCc1ccccc1)N[C@@H](C)C(=O)N1[C@H](C(=O)O)C[C@@H]2CCC[C@@H]21,-0.0118% (inactive),–
CCCCOCCOCCOCc1cc2c(cc1CCC)OCO2,–,inactive
O=c1n(CCO)c(=O)n(CCO)c(=O)n1CCO,–,inactive
